Assay outcomes (PubChem BioAssay)
AGP1-GFP MLPCN – alters AGP1-GFP fluorescence in TOR pathway yeast screen. S. cerevisiae AGP1-GFP multiplex flow cytometry, 3 h; GFP as percent of DMSO wells. GFP response vs DMSO, % at 10 µM. hit rate 0.02% among 320,000;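 active = GFP response relative to DMSO above a set limit, near screen average plus 3 SD, cut at about 150% in these data; inconclusive = fewer than 70 cells counted for the yeast strain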;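 also: median GFP channel fluorescence of the gated AGP1 strain per well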
JMJD2C inh – human JMJD2C demethylase inhibition; Q9H3R0; GST-JMJD2C(1-420) H3K9me3 demethylation, DELFIA europium; inhibition, % at 2.35 µM; hit rate 0.069% among 330,000; AID 2099;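 active = more than half of a compound's replicate wells show inhibition beyond 50%, single wells judged on their own value; inconclusive = some, but no more than half, of replicates pass 50% inhibition; inactive = no replicate passes 50% inhibition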;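 also: signal counts dimethyl H3K9 product captured on neutravidin plate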
Target sequence (Q9H3R0 1-420 limits assumed): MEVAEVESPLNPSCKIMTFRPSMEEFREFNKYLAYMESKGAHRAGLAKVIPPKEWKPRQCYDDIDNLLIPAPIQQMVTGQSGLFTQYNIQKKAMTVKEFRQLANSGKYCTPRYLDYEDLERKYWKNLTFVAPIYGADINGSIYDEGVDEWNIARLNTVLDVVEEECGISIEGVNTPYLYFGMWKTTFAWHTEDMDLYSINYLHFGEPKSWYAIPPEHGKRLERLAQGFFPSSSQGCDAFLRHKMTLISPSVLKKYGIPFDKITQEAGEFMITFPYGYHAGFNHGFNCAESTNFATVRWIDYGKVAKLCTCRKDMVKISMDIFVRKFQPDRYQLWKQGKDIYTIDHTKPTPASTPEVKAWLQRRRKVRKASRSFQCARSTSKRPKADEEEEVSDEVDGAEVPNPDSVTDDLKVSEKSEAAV
CIT2-GFP yeast – yeast TOR pathway CIT2-GFP modulation; hit rate 0.065% among 320,000; S. cerevisiae CIT2-GFP strain, flow cytometry, 3 h; 100 means same as DMSO wells; GFP response vs DMSO, % at 10 µM; AID 2029;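 active = GFP response relative to DMSO above a set limit, near the screen mean plus 3 SD, cut at about 150% in these data; inconclusive = Fewer than 70 cells measured for a yeast strain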;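 also: ratio of well median GFP fluorescence to mean of DMSO wells on the plate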
LAP4 TOR yeast – alters LAP4-GFP fluorescence in TOR pathway yeast screen. S. cerevisiae LAP4-GFP multiplex, flow cytometry GFP, 3 h; median GFP as percent of DMSO wells. GFP response vs DMSO, % at 10 µM. hit rate 0.34% among 320,000. AID 2023;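 active = GFP response vs DMSO above a set limit, about the screen mean plus 3 SD, cut at about 150% in these data; inconclusive = under 70 cell events counted for the yeast strain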
RPL19A TOR yeast – alters RPL19A-GFP fluorescence in TOR pathway yeast screen; S. cerevisiae RPL19A-GFP strain, flow cytometry, 3 h; hits give low values; percent response vs DMSO, % at 10 µM; hit rate 0.3% among 330,000;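 active = percent response vs DMSO below 50%; inconclusive = fewer than 70 events counted for the yeast strain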;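 also: median channel GFP fluorescence of the barcoded RPL19A-GFP strain; lower means less RPL19A-GFP as with rapamycin TOR inhibition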
MEP2-GFP yeast – yeast TOR pathway MEP2-GFP modulation | S. cerevisiae MEP2-GFP strain, flow cytometry GFP, 3 h; 100% = DMSO control level | hit rate 0.51% among 330,000 | GFP response vs DMSO, % at 10 µM;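 active = GFP response versus DMSO above a set limit, roughly screen mean plus 3 SD, cut at about 180% in these data; inconclusive = fewer than 70 cells counted for a yeast strain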;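 also: median GFP fluorescence of the barcode-gated MEP2-GFP cells per well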
LAP4 cherry2 – second confirmation of modulators of TOR reporter LAP4-GFP in yeast. shares compounds with LAP4 TOR yeast. S. cerevisiae LAP4-GFP strain, flow cytometry GFP, 3 h. GFP response vs DMSO, % at 10 µM. hit rate 20% among 590;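 active = GFP signal as percent of the solvent control above about 150%, meaning raised reporter expression, limit read from the data; inconclusive = fewer than 70 cells counted in the well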
MEP2-GFP pick2 – second confirmation of modulators of TOR reporter MEP2-GFP in yeast; shares compounds with LAP4 TOR yeast; S. cerevisiae MEP2-GFP strain, flow cytometry GFP, 3 h; GFP response vs DMSO, % at 10 µM; hit rate 10% among 590; AID 2622;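 active = GFP signal above 150% of the solvent control wells, that is a rise of more than half; inconclusive = fewer than 70 yeast cells counted in the well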;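 also: median channel GFP fluorescence of all gated yeast cells per well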
RPL19A-GFP pick2 – reconfirmed modulator of RPL19A-GFP TOR reporter in yeast. shares compounds with LAP4 TOR yeast. S. cerevisiae RPL19A-GFP strain, flow cytometry GFP, 3 h; hits give low values; 100% means same as DMSO wells. GFP response vs DMSO, % at 10 µM. hit rate 3% among 590. AID 2623;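 active = under 65% GFP response relative to DMSO; inconclusive = yeast strain with under 70 measured events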;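 also: median GFP channel fluorescence per well over the all cells gate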
CIT2 GFP CP2 – reconfirmed modulator of CIT2-GFP TOR reporter in yeast | S. cerevisiae CIT2-GFP strain, flow cytometry GFP, 3 h; DMSO control wells read 100% | shares compounds with LAP4 TOR yeast | AID 2624 | hit rate 8% among 590 | GFP response vs DMSO, % at 10 µM;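 active = GFP response vs DMSO above about 150%, limit read from the data; inconclusive = fewer than 70 events counted for a yeast strain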;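 also: median green fluorescence per well over all gated yeast cells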
AGP1-GFP pick2 – reconfirmed modulator of AGP1-GFP TOR reporter in yeast; 590 tested, under 10 active; percent response vs DMSO, % at 10 µM; AID 2643; shares compounds with LAP4 TOR yeast; S. cerevisiae AGP1-GFP strain, flow cytometry GFP, 3 h;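 active = over 150 percent of DMSO response; inconclusive = yeast strain measured with under 70 events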;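 also: median GFP channel fluorescence over all cells without mother daughter split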
Yeast autofluor – yeast s288c autofluorescence artifact, counter-screen; 610 tested, under 10 active; shares compounds with LAP4 TOR yeast; fluorescence change (kMESF span) at 33 µM; S. cerevisiae s288c, 520 nm autofluorescence, flow cytometry, 3 h; hits give high values; zero means same as solvent-only cells;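 active = fluorescence span over the dose series, or activity score, above about 33, limit read from the data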
Yeast autofl DR – TOR screen hit shows autofluorescence in yeast s288c. shares compounds with LAP4 TOR yeast. S. cerevisiae s288c parental, compound autofluorescence, flow cytometry, 3 h. fluorescence change (span) at 33 µM. 110 tested, under 10 active;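 active = fluorescence change span, or the activity score built from it, above 25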
TORC1 bypass gr – stops wildtype yeast growth while TORC1 bypass cells still grow; shares compounds with LAP4 TOR yeast; S. cerevisiae BY4741 spot growth rating, 48-72 h; hits give low values; growth rating (0-3) at 30 µM; 120 tested, under 10 active; AID 504456;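 active = growth rating at most 1 for wild type yeast while the TORC1 bypass strain still grows fully, rated 3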
A number is an active result; . = inactive; ? = inconclusive; / = not tested or not shown. An excerpt weighted towards active compounds, which were near 0.97% of everything screened.

SMILES | AGP1-GFP MLPCN | JMJD2C inh | CIT2-GFP yeast | LAP4 TOR yeast | RPL19A TOR yeast | MEP2-GFP yeast | LAP4 cherry2 | MEP2-GFP pick2 | RPL19A-GFP pick2 | CIT2 GFP CP2 | AGP1-GFP pick2 | Yeast autofluor | others
COCc1ccc(C(=O)N2CCCC(N3CCN(c4ccc(F)cc4)CC3)C2)o1 (centres undefined) | . | . | . | . | . | . | / | / | / | / | / | /
CC(C)Cn1c(=O)c(C(=O)Nc2ccncc2)c(O)c2ccccc21 | . | . | . | . | 48 | . | / | / | / | / | / | .
COc1ccc(CC(=O)OCN2C(=O)c3ccccc3C2=O)cc1OC | . | . | . | . | . | . | / | / | / | / | / | /
COC(=O)Cc1ccc(NC(C)=O)cc1 | . | . | . | . | . | . | / | / | / | / | / | /
Cc1ccc(S(=O)(=O)CCC(=O)OC(C)C(=O)N2CCc3ccccc32)cc1 (centres undefined) | . | . | . | . | . | . | / | / | / | / | / | /
COc1ccc([C@@]2(C(C)C)ON(c3ccccc3C(F)(F)F)C2=O)cc1 | . | . | . | . | . | . | . | . | . | . | . | .
O=C1N(c2ccccc2C(F)(F)F)O[C@@]1(c1ccccc1)C1CCCC1 | . | . | . | . | . | . | . | . | . | . | . | .
CN(C)c1ccc(N=Cc2nc(-c3ccccc3)oc2OC(=O)c2ccccc2)cc1 | . | 77 | . | . | . | . | / | / | / | / | / | .
O=C(O)c1ccc(NCc2cccc(Br)c2)cc1 | . | . | . | 158.7 | . | . | . | . | . | . | . | /
N#Cc1cc([N+](=O)[O-])c(-n2nnc3ccccc32)c([N+](=O)[O-])c1 | . | . | . | 206 | . | . | / | / | / | / | / | .
O=C(CN1C(=O)C2CC=CCC2C1=O)Nc1nnc(SCc2c(Cl)cccc2Cl)s1 (centres undefined) | . | . | . | . | . | . | / | / | / | / | / | /
O=[N+]([O-])c1cc2cccnc2c2ncccc12 | . | . | . | . | . | . | / | / | / | / | / | /
COc1cccc(N(CC(=O)N2CCCCCC2)S(C)(=O)=O)c1 | . | . | . | . | . | . | / | / | / | / | / | /
COc1ccccc1OCCCc1c(C)n[nH]c1C | . | . | . | 190 | . | . | / | / | / | / | / | .
COc1cc(N2C(=O)C=CC2=O)c(OC)cc1Cl | . | . | . | 259.8 | . | . | / | / | / | / | / | .
Cc1cc(C)n(CC(=O)NC2CCCCC2C)c(=O)c1C#N (centres undefined) | . | . | . | . | . | . | / | / | / | / | / | /
Cc1cc(-c2cc(C(=O)NCc3ccccc3)on2)nc(NCC2CC2)n1 | . | . | . | . | . | . | . | . | . | . | . | /
C/C(=C\c1ccc(F)cc1)C(=O)c1c(C)cc(C)[nH]c1=O | / | . | / | / | / | / | / | / | / | / | / | /
N=c1c(C(=O)NCC2CCCO2)cc2c(=O)n3ccccc3nc2n1Cc1ccc(Cl)cc1 (centres undefined) | . | . | . | . | . | . | / | / | / | / | / | /
Cc1ccc(-n2nc3c(c2NC(=O)c2cccs2)CS(=O)(=O)C3)cc1C | . | . | . | . | . | . | / | / | / | / | / | /
Cc1ccc(N=C2NC(=O)/C(=C/C=C/c3ccco3)S2)cc1 | . | . | . | . | . | . | / | / | / | / | / | /
CCc1ccc(/C=C/C(=O)c2cc(Br)ccc(=O)c2O)cc1 | . | . | . | . | . | . | 156 | . | . | . | . | .
COc1cccc(C(=O)Nc2nnc(-c3ccc(Cl)cc3)o2)c1 | . | . | . | 155.1 | . | . | 208.7 | . | . | . | . | .
COc1cc(C(=O)COC(=O)c2ccco2)cc(OC)c1OC | . | . | . | 185.8 | . | . | . | . | . | . | . | /
CC1=NNC(=O)/C1=C\c1cn(-c2ccccc2)nc1-c1ccccc1 | . | . | / | 198 | . | . | / | / | / | / | / | .
SMILES | AGP1-GFP MLPCN | JMJD2C inh | CIT2-GFP yeast | LAP4 TOR yeast | RPL19A TOR yeast | MEP2-GFP yeast | LAP4 cherry2 | MEP2-GFP pick2 | RPL19A-GFP pick2 | CIT2 GFP CP2 | AGP1-GFP pick2 | Yeast autofluor | others
COc1cc(/C=C2/C(=O)ON=C2c2ccccc2)ccc1O | . | . | . | 172.9 | . | . | / | / | / | / | / | .
CC1(c2ccccc2)NC(=O)N(CC(=O)Nc2nnc(C3CC3)s2)C1=O (centres undefined) | . | . | . | . | . | . | / | / | / | / | / | /
C/C(=N/NC(=O)c1ccc(C(C)(C)C)cc1)c1ccccn1 | . | . | . | 194 | . | . | / | / | / | / | / | .
Fc1ccc(Cc2nnc(-c3cccs3)o2)cc1 | . | . | . | . | . | . | / | / | / | / | / | /
O=C1ON=C(c2ccccc2)/C1=C\c1ccco1 | . | . | . | 219 | . | . | / | / | / | / | / | . | Yeast autofl DR=.;TORC1 bypass gr=.
C=CCOc1cccc(C(=O)/C=C2/C(=O)Nc3ccccc32)c1 | . | . | . | . | . | . | / | / | / | / | / | .
O=C(Nc1ccccc1)O/N=C/c1ccncc1 | . | . | . | . | . | . | / | / | / | / | / | /
CC(C)C[C@]1(c2ccccc2)ON(c2ccccc2C(F)(F)F)C1=O | . | . | . | . | . | . | . | . | . | . | . | .
CCCCn1c(N)c(N(CCOC)C(=O)COC(=O)c2cc(CCC)c(C)s2)c(=O)[nH]c1=O | . | . | . | . | . | . | / | / | / | / | / | /
CSc1ccccc1C(=O)Nc1ncn[nH]1 | . | . | . | . | . | . | / | / | / | / | / | /
CCCCNC(=O)c1cc2c(=O)n3cccc(C)c3nc2n(Cc2ccccc2)c1=N | . | . | . | . | . | . | / | / | / | / | / | /
CCN(C[C@H]1N[C@@](CC)(C(=O)OC)[C@H]2C(=O)N(C)C(=O)[C@@H]12)C(=O)c1ccc(C(C)(C)C)cc1 | . | / | . | . | . | . | / | / | / | / | / | /
CN(C)CCCNS(=O)(=O)c1cc(Cl)ccc1Cl | . | . | . | . | . | . | / | / | / | / | / | /
